Results on 14 molecules are retold here after PubChem BioAssay.

Test [1] in a line: inhibitors of TNFa-induced NFkB p65 translocation, primary screen, imaging, HUVEC, MLSMR starter and 10KST1 sets (AID 438;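 active = inhibition above 20% together with a positive visual image hit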;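 note: compound added about 3h40 before a 20 min TNFalpha stimulation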;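 for inhibition: signal is the nuclear over cytoplasmic p65 intensity ratio per well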). As to conditions: HUVEC TNFa-induced p65 nuclear translocation; cell count: measured here: nuclei count (cytotoxicity indicator), at 2.08 µM; inhibition: at 2 µM, stronger effect = higher value, 0% TNFa-plus-vehicle, 100% no-TNFa wells.
A short description of test [2]: reduction of polyQ htt aggregates in cells – imaging, exon1htt(103Q)mCFP cells, high-content imaging, primary screen (AID 483;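 active = visual image review flags a hit and inhibition of aggregation exceeds 20%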;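 note: compound exposure lasted 3 days before fixation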;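 for nuclei count: percent of the per-plate median nuclei count of sample wells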). As to conditions: exon1htt(103Q)mCFP cell line, aggregate imaging, at 2 µM; inhibition of aggregation: stronger effect = higher value; nuclei count: measured here: cell count, toxicity.
Test [3] in a line: endothelial E-selectin expression blockers – imaging, HUVEC, immunofluorescence, MLSMR starter and 10KST1 sets, primary screen (AID 487;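 active = visually confirmed hit in the image check and inhibition above 20%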;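 for inhibition: signal is fraction of cell area covered by stained E-selectin grains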;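 for nuclei count: 100% = median nuclei count of all wells on the same plate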). As to conditions: HUVEC TNFalpha-induced E-selectin immunofluorescence imaging, at 2 µM; inhibition: stronger effect = higher value; nuclei count: measured here: cell number, toxicity.
Test [4] has as its target Voltage-gated potassium channel subunit beta-2 (Rattus norvegicus) (UniProt P62483). The test is described as follows: inhibitors of rat Kvbeta2 reductase activity – biochemical, NADPH fluorescence, primary screen (AID 622).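 Note: slope of raw intensity against log time taken from 70 to 1610 s.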 As to conditions: recombinant KvBeta, 4-cyanobenzaldehyde reduction, at 10 µM, stronger effect = higher value.
Test [5] has the same target. Nature of the test: enhancers of rat Kvbeta2 NADPH turnover – biochemical, NADPH fluorescence, primary screen (AID 623;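 active = NADPH fluorescence slope more negative than the mean of all samples by about 3 SD, 99.7% confidence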;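 note: fluorescence intensity change per second fitted from 20 to 320 s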). As to conditions: Recombinant KvBeta, NADPH fluorescence decrease slope, 10 min; at 10 µM; stronger effect = lower value.
Test [6] has as its target Alpha-2C adrenergic receptor (Homo sapiens) (UniProt P18825). The test is described as follows: compounds altering alpha2C-coupled GIRK flux – cell-based, HEK293 alpha2C/GIRK1/2, thallium flux, primary screen (AID 624;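 active = fluorescence slope after compound addition differing from the mean of all screened samples at 99.7% confidence, in either direction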;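 note: slope of fluorescence ratio to pre-addition baseline per second over 15 to 24 s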). As to conditions: thallium flux BTC fluorescence, at 10 µM, actives lie on both sides.
Test [7] is described as follows: blockers of RIG-like receptor reporter activation – cell-based, Sendai virus stimulus, luciferase, 10K MLSCN set, TLR/RLR signaling modifier project, primary screen (AID 602276;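 active = inhibition at or above 50% at 10 µM; inactive = inhibition below 50%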;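 note: firefly luciferase from ISG56 promoter only with Renilla not read in this screen; 0% = Sendai virus plus DMSO and 100% = medium plus DMSO without virus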). As to conditions: HEK293 RL24 IRF3 luciferase reporter, at 10 µM, stronger effect = higher value.
A short description of test [8]: TLR3 IRF3 reporter activation blockers – cell-based, poly I:C stimulus, luciferase, 10K MLSCN set, primary screen (AID 602277;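 active = inhibition of the reporter signal at or above 50%; inactive = inhibition below 50%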). As to conditions: HEK293-TLR3 RL24 IRF3 luciferase reporter, at 10 µM, stronger effect = higher value. Background: A reporter such as luciferase makes a cellular process visible.

The source made the active and inactive calls.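 Rule for the calls, unless noted: active = fluorescence slope higher than the sample average by over 3 SD (cut at about -0.22 in these data, passing the limit was not always enough); inactive = the rest.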

Sequence of Voltage-gated potassium channel subunit beta-2 (Rattus norvegicus) (P62483 whole entry, looked up): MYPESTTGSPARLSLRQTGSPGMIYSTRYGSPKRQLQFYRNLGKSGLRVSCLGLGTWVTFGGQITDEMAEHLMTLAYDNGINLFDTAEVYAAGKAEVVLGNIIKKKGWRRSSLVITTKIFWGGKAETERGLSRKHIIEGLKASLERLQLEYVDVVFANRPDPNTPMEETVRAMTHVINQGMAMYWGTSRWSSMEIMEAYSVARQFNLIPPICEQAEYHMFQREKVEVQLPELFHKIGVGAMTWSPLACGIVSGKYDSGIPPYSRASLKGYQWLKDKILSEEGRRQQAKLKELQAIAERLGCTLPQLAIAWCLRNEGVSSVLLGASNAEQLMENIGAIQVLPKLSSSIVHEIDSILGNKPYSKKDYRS
Sequence of Alpha-2C adrenergic receptor (Homo sapiens) (P18825 whole entry, looked up): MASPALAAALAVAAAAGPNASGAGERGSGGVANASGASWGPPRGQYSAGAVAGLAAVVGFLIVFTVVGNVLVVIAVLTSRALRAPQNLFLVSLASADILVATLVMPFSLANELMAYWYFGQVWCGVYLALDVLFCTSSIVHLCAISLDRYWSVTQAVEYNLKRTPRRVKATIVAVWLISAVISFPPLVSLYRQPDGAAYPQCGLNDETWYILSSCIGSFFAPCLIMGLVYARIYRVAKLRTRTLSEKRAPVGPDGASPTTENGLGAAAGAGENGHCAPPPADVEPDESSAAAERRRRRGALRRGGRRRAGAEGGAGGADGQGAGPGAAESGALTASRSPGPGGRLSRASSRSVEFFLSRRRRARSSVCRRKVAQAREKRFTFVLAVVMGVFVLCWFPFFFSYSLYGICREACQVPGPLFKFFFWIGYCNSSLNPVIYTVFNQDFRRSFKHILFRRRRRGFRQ

By inhibition is commonly meant the relative decrease from the control value, in per cent. `CN(C)C(=O)N1CCCC(C(=O)NCc2ccccc2)C1` (centres undefined): the cell count in test [1] amounted to 606. Moreover, the inhibition is -3.9% (inactive) in test [1], -50.4% (inactive) in test [3], 40.6% (inactive) in test [7] and 25.4% (inactive) in test [8]. Further, the inhibition of aggregation in test [2] was -1.5% (inactive). For the same molecule, the nuclei count in test [2] was 84%; in test [3], 112%. Besides, the fluorescence slope in test [4] was -0.341 (inactive). The NADPH fluorescence slope in test [5] was -2.4e-05 (inactive). Besides, the slope in test [6] was 0.00548 (inactive).
In the case of `C=C(Cl)COC(=O)[C@H]1C2C=CC(C2)C1C(=O)O` (some centres undefined), the cell count in test [1] turned out to be 347. Besides, the inhibition in test [1] is -5% (inactive); in test [3], -29.7% (inactive); in test [7], -6.49% (inactive); in test [8], 2.25% (inactive). In addition, the inhibition of aggregation in test [2] was -18.6% (inactive). The nuclei count came to 96.9% in test [2] and 124% in test [3]. Moreover, in test [4], the fluorescence slope is -0.435 (inactive). The NADPH fluorescence slope in test [5] is 5.3e-05 (inactive). For the same molecule, the slope in test [6] is 0.00591 (inactive).
For the molecule `C(=C\c1ccccc1)/CN1CCN(Cc2ccc3c(c2)OCCO3)CC1`, in test [1], the cell count was determined as 435. Besides, the inhibition in test [1] is 0.5% (inactive); in test [3] it was -26.4% (inactive); in test [7] it was 14% (inactive); in test [8], 19.9% (inactive). Also, the inhibition of aggregation in test [2] is 2% (inactive). In addition, the nuclei count in test [2] was 104%; in test [3], 120%. The fluorescence slope in test [4] is -0.442 (inactive). In addition, the NADPH fluorescence slope in test [5] was 2e-05 (inactive). Also, in test [6], the slope is 0.00636 (inactive).
As to `COCCn1c(SCC(=O)Nc2sc(C)c(C)c2C#N)nnc1C(C)C`, in test [1], the cell count amounted to 593. In addition, the inhibition was -11.7% (inactive) in test [1], 18.9% (inactive) in test [3], 11.9% (inactive) in test [7] and 5.56% (inactive) in test [8]. Also, in test [2], the inhibition of aggregation is 25.9% (inactive). Moreover, the nuclei count in test [2] is 73%; in test [3], 78.2%. Also, in test [4], the fluorescence slope was -0.491 (inactive). Besides, the NADPH fluorescence slope in test [5] was -7.2e-05 (inactive). In test [6], the slope is 0.00431 (inactive).
Regarding `CC(c1ccccc1)n1cnc2ccccc21` (centres undefined), the cell count in test [1] came out at 590. In addition, the inhibition in test [1] is -2.5% (inactive); in test [3] it was -48% (inactive); in test [7], 7.98% (inactive); in test [8], 19% (inactive). Besides, the inhibition of aggregation in test [2] is 17.1% (inactive). In addition, the figures for the nuclei count in test [2] and in test [3] were 94.1% and 148%, respectively. Also, the fluorescence slope in test [4] is -0.364 (inactive). Also, in test [5], the NADPH fluorescence slope is -6.9e-05 (inactive). Besides, the slope in test [6] is 0.00531 (inactive).
Consider `Cc1ccc(C)c(C(=O)CC2(O)C(=O)Nc3ccccc32)c1` (centres undefined), for which, in test [1], the cell count worked out at 602. Also, the inhibition was -11% (inactive) in test [1], -108% (inactive) in test [3], 3.23% (inactive) in test [7] and -1.7% (inactive) in test [8]. Further, the inhibition of aggregation in test [2] is 23.6% (inactive). The nuclei count in test [2] was determined as 62.9%; in test [3], 126%. In addition, the fluorescence slope in test [4] is -0.416 (inactive). For the same molecule, the NADPH fluorescence slope in test [5] is -3.2e-05 (inactive). Also, the slope in test [6] was 0.00493 (inactive).
With `COc1ccccc1C(=O)n1nc(-c2ccc(Cl)cc2)nc1N`, the cell count in test [1] was 330. Further, the inhibition in test [1] was -1.2% (inactive); in test [3] it was -17.2% (inactive); in test [7], 2.38% (inactive); in test [8] it was 9.48% (inactive). In addition, the inhibition of aggregation in test [2] was -3.1% (inactive). Also, the nuclei count in test [2] is 104%; in test [3], 113%. The fluorescence slope in test [4] was -0.426 (inactive). Besides, the NADPH fluorescence slope in test [5] is 1.8e-05 (inactive). Further, in test [6], the slope is 0.00385 (inactive).
On to `CN(C)c1ccc(CNn2cnnc2)cc1`, for which the cell count in test [1] is 499. Also, the inhibition was 4.4% (inactive) in test [1], -50.6% (inactive) in test [3], 5.14% (inactive) in test [7] and 16.1% (inactive) in test [8]. Further, in test [2], the inhibition of aggregation was 3.2% (inactive). The figures for the nuclei count in test [2] and in test [3] were 68.8% and 102%, respectively. In addition, the fluorescence slope in test [4] was -0.369 (inactive). Further, the NADPH fluorescence slope in test [5] was 1.6e-05 (inactive). Besides, the slope in test [6] is 0.00382 (inactive).
As to `c1coc(CN(Cc2cccs2)Cc2nnnn2C2CCCCC2)c1`, in test [1], the cell count stood at 394. The inhibition in test [1] was -10.4% (inactive); in test [3], -12.8% (inactive); in test [7] it was 19.6% (inactive); in test [8], 24.5% (inactive). In addition, in test [2], the inhibition of aggregation is 26.1% (inactive). Moreover, the nuclei count in test [2] was found to be 119%; in test [3], 97.7%. The fluorescence slope in test [4] was -0.571 (inactive). Also, the NADPH fluorescence slope in test [5] is 1.3e-05 (inactive). For the same molecule, the slope in test [6] was 0.00524 (inactive).
On to `CCOC(=O)N1CCN(CC(O)COc2ccccc2C(C)CC)CC1` (centres undefined), for which the cell count in test [1] turned out to be 631. Besides, the inhibition in test [1] was -12.4% (inactive); in test [3] it was -35.9% (inactive); in test [7], 10.8% (inactive); in test [8], 35.4% (inactive). Moreover, the inhibition of aggregation in test [2] was 0.6% (inactive). Also, the nuclei count in test [2] came out at 100%; in test [3] it was 122%. The fluorescence slope in test [4] is -0.612 (inactive). Moreover, the NADPH fluorescence slope in test [5] was -1.6e-05 (inactive). Besides, in test [6], the slope was 0.00663 (inactive).
Take `COc1ccc(NC(=O)C(C)NS(=O)(=O)c2ccccc2)cc1Cl` (centres undefined): the cell count in test [1] is 315. The inhibition in test [1] was -15.9% (inactive); in test [3], -51.4% (inactive); in test [7], 8.06% (inactive); in test [8], 17.6% (inactive). For the same molecule, the inhibition of aggregation in test [2] is 2.6% (inactive). Moreover, the nuclei count in test [2] worked out at 116%; in test [3] it was 65%. In addition, in test [4], the fluorescence slope is -0.369 (inactive). The NADPH fluorescence slope in test [5] was 7.6e-06 (inactive). For the same molecule, the slope in test [6] is 0.00596 (inactive).
On to `Cc1cccc2cc(CN(CC3CCCO3)C(=O)c3cnccn3)c(=O)[nH]c12` (centres undefined), for which the cell count in test [1] was 257. Also, the inhibition was 18.6% (inactive) in test [1], -41% (inactive) in test [3], 8.77% (inactive) in test [7] and 32.1% (inactive) in test [8]. Besides, the inhibition of aggregation in test [2] was 5.3% (inactive). Besides, the nuclei count was found to be 45.1% in test [2] and 113% in test [3]. The fluorescence slope in test [4] is -0.401 (inactive). Further, the NADPH fluorescence slope in test [5] was -9.9e-06 (inactive). In addition, the slope in test [6] is 0.00355 (inactive).
With `NC(=O)COC(=O)c1ccc(S(=O)(=O)N2CCCCCC2)cc1`, the cell count in test [1] is 449. The inhibition is -7.8% (inactive) in test [1], -17.6% (inactive) in test [3], 11% (inactive) in test [7] and 14% (inactive) in test [8]. In test [2], the inhibition of aggregation was 6.3% (inactive). The nuclei count came out at 104% in test [2] and 116% in test [3]. In addition, in test [4], the fluorescence slope is -0.348 (inactive). Also, the NADPH fluorescence slope in test [5] is -6.2e-05 (inactive). Besides, the slope in test [6] is 0.00701 (inactive).
Take `COCCNC(=O)CN1CCN(C(c2ccccc2)c2ccccc2)CC1`: the cell count in test [1] was found to be 240. The inhibition in test [1] is -6.6% (inactive); in test [3], -7.5% (inactive); in test [7] it was -12.4% (inactive); in test [8], -6.81% (inactive). In addition, in test [2], the inhibition of aggregation was 18.2% (inactive). The nuclei count in test [2] was determined as 77.7%; in test [3] it was 86.9%. For the same molecule, in test [4], the fluorescence slope is -0.556 (inactive). Besides, in test [5], the NADPH fluorescence slope is -4.9e-05 (inactive). Also, the slope in test [6] is 0.00771 (inactive).
